{"source": "PubChem BioAssay AID2061323", "about": "(National Center for Advancing Translational Sciences (NCATS), 2025)", "note": "Inconclusive results are not listed. Calls of active or inactive are those of the source. Calls follow the shape of the dose curve; as a rule, active = well fitted inhibition curve with a large enough effect; inconclusive = small, poorly fitted or top-dose-only effect; inactive = flat fitted curve, though single readings scatter.", "data": [{"assay": "Identification of antibody-drug conjugate (ADC) payloads which are substrates of ATP-binding cassette drug efflux transporters: ABCG2-HEK293-R5 cell line", "conditions": "ABCG2-HEK293-R5 viability, CellTiter-Glo ATP luminescence, 48 h", "from_the_text": "Antibody-drug conjugates (ADCs) feature an antibody recognizing a specific protein joined to a potent toxic payload. Numerous antibody-drug conjugates have received FDA approval; however, clinical resistance arises. Resistance mechanisms include decreased expression or mutation of the antibody target, impaired payload release, or increased expression of ATP-binding cassette (ABC) efflux transporters associated with multidrug resistance. We therefore sought to characterize the interaction of ABC multidrug transporters with ADC payloads. We performed a high-throughput screen with 27 common ADC payloads using cells lines expressing ABC transporters P-glycoprotein (P-gp, encoded by ABCB1) or ABCG2 (encoded by ABCG2). Confirmatory assays were also performed using cells transfected to express P-gp, ABCG2, or MRP1 (encoded by ABCC1). Several commonly used ADC payloads were substrates of P-gp, including calicheamicin gamma1, monomethyl auristatin E, DM1, and DM4. All the pyrrolobenzodiazepines tested - SJG136, SGD-1882, SG2057, and SG3199 - were substrates of P-gp, ABCG2, and MRP1. […] These findings highlight the risk of transporter-mediated resistance with certain ADC payloads and underscore the importance of selecting payloads that evade ABC transporter recognition in future ADC development.\nHEK-293 cells were transfected with empty vector (pcDNA) or vector containing the human ABCB1 (MDR-19), ABCG2 (R-5), or ABCC1 gene (MRP1) and were maintained in EMEM with 2 mg/mL G418 added to maintain transporter expression. The HeLa derivative KB-3-1 and the P-gp overexpressing KB-8-5-11 subline were maintained in DMEM; KB-8-5-11 additionally received 100 ng/mL colchicine. H460 parental cells were obtained from the Division of Cancer Treatment and Diagnosis Tumor Repository, National Cancer Institute at Frederick, MD and were cultured in RPMI. The ABCG2 expressing subline H460 MX20 was generated by selecting H460 cells in 20 nM mitoxantrone. Media in all cases was supplemented with 10% FBS and 1% penicillin-streptomycin. We explored 27 common ADC payloads, in two orthogonal, paired cell line sets-a drug selected and transfected set for each transporter--to identify substrates of the ABC transporters P-gp and ABCG2. Compounds were sourced from Levena Biopharma (San Diego, CA), Selleck Chem (Houston, TX), ChemieTek (Indianapolis, IN), or Microsource Discovery Systems (Gaylordsville, CT). Screening was performed as previously described. Briefly, cells were plated at a density of 500 cells/well in 1536 well plates with compounds added using a 1536-head pin tool (Kalypsys, San Diego CA). Cells were incubated with cytotoxic drugs and processed with CellTiter Glo reagent (Promega, Madison, WI) to determine viability after 48 hours. […]", "values": [{"smiles": "COc1cc2cc(c1Cl)N(C)C(=O)C[C@H](OC(=O)[C@H](C)N(C)C(=O)CCC(C)(C)S)[C@]1(C)OC1[C@H](C)C1C[C@@](O)(NC(=O)O1)[C@H](OC)/C=C/C=C(\\C)C2", "note": "(some centres undefined)", "Potency": "0.0024 µM (active)"}, {"smiles": "CC[C@H](C)[C@@H]([C@@H](CC(=O)N1CCC[C@H]1[C@H](OC)[C@@H](C)C(=O)N[C@H](C)[C@@H](O)c1ccccc1)OC)N(C)C(=O)[C@@H](NC(=O)[C@H](C(C)C)N(C)C)C(C)C", "Potency": "0.0084 µM (active)"}, {"smiles": "CC[C@@]1(O)C(=O)OCc2c1cc1n(c2=O)Cc2cc3ccccc3nc2-1", "Potency": "0.0134 µM (active)"}, {"smiles": "COc1cc2cc(C(=O)N3C[C@@H](CCl)c4c3cc(O)c3ccccc43)[nH]c2c(OC)c1OC", "Potency": "0.0212 µM (active)"}]}]}
